Assay outcomes (PubChem BioAssay)
This is a sample that favours compounds with a hit; in the whole collection about 2.4% have one here.
Cruzain noTriton: cruzain (T. cruzi) inhibition without detergent | P25779 | purified cruzain, Z-FR-AMC fluorescence, no detergent | Potency, µM, usual class: inhibitors | 2.3% of 200,000 active | AID 1476; also: nearly all actives have a fitted effect of over 40% in size
Target sequence (P25779 123-467 limits assumed): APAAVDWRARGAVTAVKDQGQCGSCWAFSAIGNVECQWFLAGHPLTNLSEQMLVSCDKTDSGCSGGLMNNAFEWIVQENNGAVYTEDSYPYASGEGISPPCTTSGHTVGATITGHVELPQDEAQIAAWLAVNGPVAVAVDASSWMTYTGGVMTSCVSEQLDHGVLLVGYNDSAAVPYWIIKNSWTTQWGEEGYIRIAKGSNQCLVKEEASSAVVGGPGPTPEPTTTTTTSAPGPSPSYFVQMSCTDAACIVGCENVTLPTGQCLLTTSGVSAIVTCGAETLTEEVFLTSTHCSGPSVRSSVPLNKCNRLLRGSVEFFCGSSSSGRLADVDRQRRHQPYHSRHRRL
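Purified cruzain at 1.5 nM, pre-incubated 15 min with compound at room temperature in 100 mM sodium acetate pH 5.5, 5 mM DTT, 0.00005% Triton X-100. Reaction started with 2 uM Z-FR-AMC; AMC fluorescence increase over 60 s gives rate.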
Cruzain inh Det: blocks cruzain activity in presence of Triton detergent | purified cruzain, Z-FR-AMC fluorescence, 0.01% Triton | Potency, µM, most hits filed as inhibitors | 0.43% of 200,000 active; also: nearly all actives have a fitted effect of over 40% in size
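Cysteine protease activity tested under reducing, mildly acidic conditions (100 mM sodium acetate pH 5.5, 5 mM DTT) plus 0.01% Triton X-100. Cruzain 1.5 nM; substrate Z-FR-AMC 2 uM; 15 min compound preincubation at room temperature.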
Hits are given with their value. Calls follow the shape of the dose curve; as a rule, active = well fitted curve in the direction sought with a large enough effect; inconclusive = small, poorly fitted or top-dose-only effect, or another doubt; inactive = no such curve, though single readings can be large; an effect the other way counts as inactive or inconclusive.

How did COc1cc2c(cc1OC)-c1c(oc3cc(O)cc(O)c3c1=O)CO2 do in these assays?
Cruzain noTriton: inactive; Cruzain inh Det: inactive

Results for COc1cccc(CN2c3ccccc3-c3nc(SCC(=O)Nc4cccc(C)c4)ncc3S2(=O)=O)c1 ?
Cruzain noTriton: inconclusive; Cruzain inh Det: inactive

How did CCOc1ccccc1CNCCCSc1nnnn1C do in these assays?
Cruzain noTriton: inactive; Cruzain inh Det: inactive

What do the screens show for `CCOC(=O)CSc1nc2sc3c(c2c(=O)n1-c1ccccc1)CC(C(C)C)OC3` (stereo not given)?
Cruzain noTriton: inactive; Cruzain inh Det: inactive

What do the screens show for `COCCN1Cc2cccc(C(=O)Nc3ccc(Cl)cc3Cl)c2C1=O`?
Cruzain noTriton: inactive; Cruzain inh Det: inactive

How did Cc1cccnc1Nc1nc(-c2ccc(O)cc2)cs1 do in these assays?
Cruzain noTriton: inactive; Cruzain inh Det: inactive

Results for CC(C)(C)NC(=O)C(Cc1ccccc1)NS(=O)(=O)c1cccc2nsnc12 (stereo not given) ?
Cruzain noTriton: inactive; Cruzain inh Det: inactive

How did CCOC(=O)CNC(=O)O[C@@H]1C(=O)c2cc(Br)ccc2O[C@H]1c1ccc2c(c1)OCO2 do in these assays?
Cruzain noTriton: inactive; Cruzain inh Det: inactive

What do the screens show for `Cc1cc2ccccn2c1C(C[N+](=O)[O-])c1ccc(N(C)C)cc1` (stereo not given)?
Cruzain noTriton: 25µM; Cruzain inh Det: inactive

Results for CC(C)OC(=O)CC(=O)CSc1nc(-c2ccc(F)cc2)cc(-c2ccccc2)c1C#N ?
Cruzain noTriton: inactive; Cruzain inh Det: inactive

Results for O=c1[nH]c(SCc2nc3c(cnn3-c3ccccc3)c(=O)[nH]2)nc2ccccc12 ?
Cruzain noTriton: inactive; Cruzain inh Det: inactive

How did CCOc1ccccc1NC(=O)C1CCN(S(=O)(=O)c2ccc3[nH]c(=O)oc3c2)CC1 do in these assays?
Cruzain noTriton: inactive; Cruzain inh Det: inactive

What do the screens show for `COC(=O)c1sc2cccc(F)c2c1S(=O)(=O)Nc1cc(C)c(Cl)cc1OC`?
Cruzain noTriton: inactive; Cruzain inh Det: inactive

What do the screens show for `CN(C)Cc1c(O)ccc2c3c(c(=O)oc12)CCCCC3`?
Cruzain noTriton: inconclusive; Cruzain inh Det: 22µM

What do the screens show for `Cc1cc2cc(CNC(=O)c3cc4ccccc4o3)ccc2n1C`?
Cruzain noTriton: 25µM; Cruzain inh Det: inactive

Results for CN1C(=O)C2(SCC(=O)N2c2cccc(C(F)(F)F)c2)c2ccccc21 (stereo not given) ?
Cruzain noTriton: inconclusive; Cruzain inh Det: inactive

What do the screens show for `COc1ccc(N2CCN(C(=O)CSc3nnc4c5cc(C)ccc5n(C)c4n3)CC2)cc1`?
Cruzain noTriton: inconclusive; Cruzain inh Det: inactive

What do the screens show for `N#Cc1cccc(NC(=O)N2CC[C@@]3(CCCN(C(=O)c4ccco4)C3)C2)c1`?
Cruzain noTriton: inactive; Cruzain inh Det: inactive

What do the screens show for `c1ccc(CC2CCN(c3nc4ccccc4n4nnnc34)CC2)cc1`?
Cruzain noTriton: 25µM; Cruzain inh Det: inactive

How did Cc1ccccc1C(=O)NC(CC(C)C)C(=O)OCc1cc(=O)n2cc(Br)ccc2n1 (stereo not given) do in these assays?
Cruzain noTriton: 16µM; Cruzain inh Det: 14µM

How did CN(C)c1ccc(N=Cc2nc(-c3ccccc3)oc2OC(=O)c2ccccc2)cc1 do in these assays?
Cruzain noTriton: inconclusive; Cruzain inh Det: inactive

Results for Cc1cccn2c(=O)c3cc(C(=O)NC(C)C)c(=N)n(Cc4ccncc4)c3nc12 ?
Cruzain noTriton: inconclusive; Cruzain inh Det: 31.6µM

What do the screens show for `CC(=O)Nc1cccc(NC(=O)CSc2ccc(C(F)(F)F)cc2[N+](=O)[O-])c1`?
Cruzain noTriton: inactive; Cruzain inh Det: inactive

Results for CCOc1ccccc1N(CC)C(=O)Cn1ncc2c1-c1ccccc1OC2 ?
Cruzain noTriton: inactive; Cruzain inh Det: inactive

Results for Cc1ccc2cc(/C=C3\N=C(c4ccccc4)OC3=O)c(N3CCOCC3)nc2c1 ?
Cruzain noTriton: inconclusive; Cruzain inh Det: inactive

How did CCC(C)CCCCC(=O)NC(CCN)C(=O)NC(C(=O)NC(CCN)C(=O)NC1CCNC(=O)C(C(C)O)NC(=O)C(CCN)NC(=O)C(CCN)NC(=O)C(CC(C)C)NC(=O)C(Cc2ccccc2)NC(=O)C(CCN)NC1=O)C(C)O (stereo not given) do in these assays?
Cruzain noTriton: inactive; Cruzain inh Det: inactive

Results for Cn1c(N)nc2c(nc(OCc3ccccc3)n2[C@@H]2O[C@H](CO)[C@@H](O)[C@@H]2O)c1=O ?
Cruzain noTriton: inactive; Cruzain inh Det: inactive

How did COc1ccc(C(=O)Nc2noc3ccccc23)cc1 do in these assays?
Cruzain noTriton: inactive; Cruzain inh Det: inactive

Results for Cc1oc(-c2cccc(Cl)c2)nc1CN1CCCC(C(=O)N2CCN(c3ccc(F)cc3)CC2)C1 (stereo not given) ?
Cruzain noTriton: inactive; Cruzain inh Det: inactive

What do the screens show for `CCCSC1=C(C#N)C(c2cccs2)C(C(=O)Nc2ccccc2)=C(C)N1` (stereo not given)?
Cruzain noTriton: 25µM; Cruzain inh Det: inactive

How did CC(C)c1ccc(/C=C/C(=O)Nc2nc3ccc([N+](=O)[O-])cc3s2)cc1 do in these assays?
Cruzain noTriton: 4µM; Cruzain inh Det: inactive

What do the screens show for `COc1cc(CN(C(=O)c2ccccc2F)C2CCS(=O)(=O)C2)cc(OC)c1OC` (stereo not given)?
Cruzain noTriton: inactive; Cruzain inh Det: inactive

Results for CCOC(=O)c1ccc(Nc2c(-c3ccc(O)cc3)nc3nc[nH]n23)cc1 ?
Cruzain noTriton: inactive; Cruzain inh Det: inactive

What do the screens show for `CCOc1ccc(-c2cc(C(=O)Nc3ccc4c(c3)OCCO4)c3ccccc3n2)cc1`?
Cruzain noTriton: inconclusive; Cruzain inh Det: inactive

Results for O=C(CSc1nc2ccccc2[nH]1)c1ccc(Cl)s1 ?
Cruzain noTriton: 10µM; Cruzain inh Det: inactive

Results for COc1cc(OC)cc(-c2nc3ccccc3c(=O)n2OC(=O)c2ccccc2C)c1 ?
Cruzain noTriton: inactive; Cruzain inh Det: inactive

How did Cc1cc(=O)n2nc(N3CCC(C(=O)Nc4ccc(Br)c(C)c4)CC3)sc2n1 do in these assays?
Cruzain noTriton: inactive; Cruzain inh Det: inactive

How did CCOc1ccc(C(=O)Nc2ccc(NC(=O)c3cccs3)cc2)cc1[N+](=O)[O-] do in these assays?
Cruzain noTriton: 7.94µM; Cruzain inh Det: inactive

How did CN(Cc1ccco1)S(=O)(=O)c1nnc(NC(=O)c2ccccc2Cl)s1 do in these assays?
Cruzain noTriton: inactive; Cruzain inh Det: inactive

Results for Cn1cc(CCCC(=O)NCc2ccccc2Cl)c2ccccc21 ?
Cruzain noTriton: inactive; Cruzain inh Det: inactive

How did Cn1c(=O)c(-c2cc(F)cc(F)c2)nc2cncnc21 do in these assays?
Cruzain noTriton: inactive; Cruzain inh Det: inactive

How did CC1(C)OCC(CSC2=C(SCC3COC(C)(C)O3)C(=O)c3ncccc3C2=O)O1 (stereo not given) do in these assays?
Cruzain noTriton: inconclusive; Cruzain inh Det: 16µM

Results for COc1ccc(-c2cc(C(F)(F)F)nc(SCC(=O)Nc3sc4c(c3C#N)CCC4)n2)cc1 ?
Cruzain noTriton: 12.6µM; Cruzain inh Det: inactive

How did COc1ccc(S(=O)(=O)N(Cc2nc(-c3ccc(Cl)cc3)no2)C2CCCCC2)cc1 do in these assays?
Cruzain noTriton: inactive; Cruzain inh Det: inactive

Results for COc1cccc(Nc2nc(-c3sc(NC(=O)c4ccccc4)nc3C)cs2)c1 ?
Cruzain noTriton: inconclusive; Cruzain inh Det: inactive

Results for CCOc1ccc(-c2c(C)nn3c(C)c(C(=O)NCc4cccc(OC)c4)cnc23)cc1OCC ?
Cruzain noTriton: inactive; Cruzain inh Det: inactive

How did CN(C)c1cccc(C(=O)Nc2nc3ccc(S(=O)(=O)N4CCCC4)cc3s2)c1 do in these assays?
Cruzain noTriton: inactive; Cruzain inh Det: inactive
